The values below come from PubChem BioAssay.

Inconclusive results are not listed. Activity calls are given as the source filed them.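 The calls were made as follows, unless noted: active = viability loss from added drug above about 55%, and viability with drug at most 40%, in both replicates (limit read from the data, passing the limit was not always enough); inconclusive = both conditions met in only one replicate; inactive = neither replicate meets both conditions.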

Test [1] can be described thus: reducers of endogenous Her2 protein level, primary screen, SKBR3 breast tumor cells, AlphaScreen, ATP viability (AID 461;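 active = Her2 level under about 52% in both replicate screens, with viability over 70% of control, limit read from the data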;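 as to Her2 level: lower value means less Her2 protein in the cells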;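 as to viability: percent of carrier control wells set as 100% viability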). The settings on record: 18-24 h, measured here: SKBR3 viability, ATP luminescence, at 10 µM.
The target in test [2] is Receptor tyrosine-protein kinase erbB-2 (Homo sapiens) (UniProt P04626). The test is described as above. As to conditions: 18-24 h, at 10 µM, stronger effect = lower value.
Sequence of Receptor tyrosine-protein kinase erbB-2 (Homo sapiens) (P04626 whole entry, looked up): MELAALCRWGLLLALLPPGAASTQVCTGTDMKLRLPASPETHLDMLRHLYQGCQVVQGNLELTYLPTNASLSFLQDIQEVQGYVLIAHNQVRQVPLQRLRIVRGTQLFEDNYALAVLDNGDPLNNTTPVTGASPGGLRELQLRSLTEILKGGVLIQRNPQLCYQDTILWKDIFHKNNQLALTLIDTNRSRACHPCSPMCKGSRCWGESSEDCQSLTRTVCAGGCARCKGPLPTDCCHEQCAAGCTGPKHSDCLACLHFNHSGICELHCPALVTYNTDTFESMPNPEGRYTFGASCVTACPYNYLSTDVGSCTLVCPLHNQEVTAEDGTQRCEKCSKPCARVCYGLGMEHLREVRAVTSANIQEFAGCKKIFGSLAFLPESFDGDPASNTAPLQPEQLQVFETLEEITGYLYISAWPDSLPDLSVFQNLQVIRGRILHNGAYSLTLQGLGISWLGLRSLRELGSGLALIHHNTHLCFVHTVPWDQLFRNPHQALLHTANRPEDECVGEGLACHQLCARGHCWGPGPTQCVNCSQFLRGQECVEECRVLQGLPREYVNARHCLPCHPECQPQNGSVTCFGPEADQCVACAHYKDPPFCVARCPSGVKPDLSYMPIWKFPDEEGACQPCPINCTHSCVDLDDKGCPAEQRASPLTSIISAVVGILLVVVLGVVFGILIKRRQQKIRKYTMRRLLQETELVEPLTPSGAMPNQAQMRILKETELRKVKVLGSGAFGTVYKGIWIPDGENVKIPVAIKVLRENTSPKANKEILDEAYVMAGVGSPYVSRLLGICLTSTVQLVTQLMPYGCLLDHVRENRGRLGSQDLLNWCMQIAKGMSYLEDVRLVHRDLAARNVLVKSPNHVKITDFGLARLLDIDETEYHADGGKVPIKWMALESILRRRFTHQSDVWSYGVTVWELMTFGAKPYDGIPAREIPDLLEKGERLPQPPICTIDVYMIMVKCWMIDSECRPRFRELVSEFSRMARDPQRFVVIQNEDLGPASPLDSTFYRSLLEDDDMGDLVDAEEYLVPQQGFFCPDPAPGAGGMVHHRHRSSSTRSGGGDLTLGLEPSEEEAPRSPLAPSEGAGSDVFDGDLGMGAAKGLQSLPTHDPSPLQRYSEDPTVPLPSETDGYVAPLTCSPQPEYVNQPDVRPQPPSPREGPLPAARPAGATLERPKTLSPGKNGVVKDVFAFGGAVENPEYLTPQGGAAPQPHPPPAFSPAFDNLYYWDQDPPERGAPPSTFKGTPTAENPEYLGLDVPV
Test [3] is described as follows: SK-BR-3 cell growth inhibitors, pilot screen, 24 h, human (AID 572;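 active = viability at or below 10% of carrier control in both of two separate runs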;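 also: compound exposure lasted between 18 and 24 h rather than exactly 24 h; 100% = carrier-treated control wells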). As to conditions: SK-BR-3 viability, CellTiter-Glo luminescence, at 10 µM, stronger effect = lower value. Background: Cellular ATP, detected with luciferase, serves as a proxy for viable cell number.
Test [4] in a line: HUVEC growth inhibition – cell-based, human, primary screen (AID 575;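 active = viability at or below 30% in both replicate assays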;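 also: 100% = median of untreated cell wells with 0.1% DMSO on each plate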). The settings on record: HUVEC proliferation, CellTiter-Glo luminescence, 72 h; at 10 µM; stronger effect = lower value.
Test [5] can be described thus: growth inhibitors of H69AR lung tumor, primary screen, human, duplicate replicates (AID 580;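 active = viability at or under a set limit in both replicates, limit being median viability minus 3 SD, cut at about 48% in these data, passing the limit was not always enough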;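 also: 100% = mean luminescence of untreated wells and 0% = no signal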). As to conditions: H69AR lung tumor cells viability, ATP luminescence, 72 h; at 10 µM; stronger effect = lower value.
The nature of test [6]: reversal of MRP1-mediated doxorubicin resistance, pilot screen, H69AR cells, doxorubicin co-treatment (AID 601). The settings on record: CellTiter-Glo, 72 h, at 10 µM; for differential viability (reversal): stronger effect = higher value.
A short description of test [7]: 384-well plate pilot, post-Golgi transport modulator project, inhibition of yeast transport mutant growth (AID 636; in the data active = inhibition above about 31%). The settings on record: absorbance 615 nm, about 18 h, stronger effect = higher value.
The nature of test [8]: growth suppression of yeast trafficking mutant, preliminary HTS, modulators of trafficking downstream of Golgi apparatus project, 1536-format plate, OD 615 nm (AID 637; in the data active = inhibition above about 30%). The settings on record: yeast transport mutant growth, absorbance 615 nm, 18 h; stronger effect = higher value.
Test [9] can be described thus: OD615 S. cerevisiae growth inhibition, permissive medium, pilot counter-assay, permissive growth control for S. cerevisiae lifespan shortening project (AID 705;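 active = growth inhibition above 25% in both replicates, a cutoff set 3 SD above the mean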). The settings on record: OD615, 24 h, at 10 µM, stronger effect = higher value.
Test [10] can be described thus: Restrictive medium S. cerevisiae growth inhibition, OD615, pilot screen of yeast lifespan reduction project, restrictive growth control (AID 706;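 active = growth inhibition above a set limit, 3 SD over mean compound inhibition, in both replicates, cut at about 43% in these data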;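 also: modified DeaD lifespan yeast strain shifted to restrictive glucose medium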). As to conditions: OD615, 48 h, at 10 µM, stronger effect = higher value.
Test [11] in a line: viability gain of MRP-1-high H69AR cells under doxorubicin, pilot screen, MRP-1 activator project, CellTiter-Glo, duplicate (AID 807;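 active = viability increase at or above a cutoff of the median across tested compounds plus 3 SD, cut at about 8.5% in these data, passing the limit was not always enough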;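 also: compound pretreatment 18-22 h then 72 h combined with doxorubicin; 0% = doxorubicin alone and 100% = vehicle without doxorubicin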). The settings on record: H69AR viability with doxorubicin, CellTiter-Glo luminescence; at 10 µM; stronger effect = higher value.
Test [12] is described as follows: growth suppression of beta-catenin knockout HCT116, pilot screen, human colon tumor cells (AID 823;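 active = cell viability at or below a set limit in both duplicate runs, the limit being the all-compound median minus 4 SD, cut at about 23% in these data, passing the limit was not always enough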;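 also: 0% = wells killed by 20 µM Hyamine and 100% = untreated DMSO cell wells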). As to conditions: CellTiter-Glo, 60 h, at 10 µM, stronger effect = lower value.
Test [13] in a line: growth suppression of PTEN-deleted HCT116, pilot screen, cell-based, HCT116 clonal line, CellTiter-Glo (AID 824;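 active = viability at or below 27.92% in each of two runs, the all-compound median minus 4 SD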;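 also: 0% = 20 µM Hyamine control and 100% = vehicle cell control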). As to conditions: 60 h, at 10 µM, stronger effect = lower value.
A short description of test [14]: inhibitors of the yeast RAM network, pilot screen, dse1pr::URA3 reporter, 5-FOA selection (AID 869;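 active = inhibition over a set limit, the all-compound mean plus 3 SD, in both replicate runs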;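 also: 0% = DMSO wells with no growth and 100% = 10 µM 1-NA-PP1 with full growth; RAM network block rescues cells from 5-FOA so hits raise OD615 growth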). As to conditions: S. cerevisiae dse1pr::URA3 5-FOA growth, OD615, 2 d; at 10 µM; stronger effect = higher value; strain carries analog-sensitive mutant Cbk1 kinase.
Test [15] is described as follows: RAM signaling pathway blockade in yeast – S. cerevisiae, Pdr1DBD-CYC8 efflux-inhibited sensitized strain, primary screen (AID 1298;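 active = RAM network inhibition above 8.4% in each of two replicates, 3 SD over the compound average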;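 also: 0% = DMSO untreated cells without growth and 100% = 10 µM 1-NA-PP1 full growth; higher means more yeast growth rescued from 5-FOA killing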). The settings on record: S. cerevisiae cbk1-as DSE1-URA3 strain, 5-FOA growth OD615, 2 d; at 50 µM; stronger effect = higher value.
[16] abbreviates: H69AR cells + 2 uM doxorubicin, measured here: viability with 2 uM doxorubicin, stronger effect = lower value.
Where [17] appears, read: H69AR cells, compound alone cytotoxicity.

As for `COc1ccc(-n2ncc3c(N4CCC(C)CC4)ncnc32)cc1`, the viability (commonly a read-out of living cells in per cent, often relative to untreated cells) in test [1] is 100%; in [3], 100% (inactive); in [4], 56.2% (inactive); in [5], 76.6% (inactive); in [6] (setting [16]), 41.2%; in test [6] (setting [17]), 76.6%. The viability in [12] is 101% (inactive); in test [13], 93.6% (inactive). Moreover, the Her2 level in test [2] was 106% (inactive). Further, in test [6] (H69AR cells + 2 uM doxorubicin), the differential viability (reversal) is 35.3% (inactive). For the same molecule, the results for the inhibition in [7], in test [8] and in test [14] were -4% (inactive), 3% (inactive) and 1.94% (inactive), respectively. Besides, the values for the growth inhibition in [9] and in test [10] were -1.23% (inactive) and -0.39% (inactive), respectively. Moreover, the viability increase in [11] is -2.39% (inactive). In addition, the RAM network inhibition in [15] was 1.63% (inactive).

Consider `O=C1c2ccccc2C(Nc2ccc(F)c(Cl)c2)N1Cc1ccco1` (stereo not given), for which the viability in test [1] was 92%; in test [3], 92% (inactive); in test [4], 58.4% (inactive); in test [5], 74% (inactive); in test [6] (setting [16]), 75%; in test [6] (setting [17]) it was 74%. The viability in [12] was 72.8% (inactive); in [13], 77.1% (inactive). The Her2 level in [2] was 99% (inactive). In addition, the differential viability (reversal) in test [6] (H69AR cells + 2 uM doxorubicin) is -0.96% (inactive). The inhibition (as a rule, the drop in the measured response relative to a control, in per cent) in test [7] was -1.6% (inactive); in test [8], 3.83% (inactive); in test [14] it was 1.6% (inactive). For the same molecule, the growth inhibition in test [9] is -5.7% (inactive); in test [10] it was -1.3% (inactive). The viability increase in test [11] is -4.57% (inactive). For the same molecule, the RAM network inhibition in [15] was 7.74% (inactive).

As for `CCCc1cc(C(=O)Nc2sc3c(c2C#N)CCC3)no1`, the viability in [1] was 86.5%; in [3], 86.5% (inactive); in test [4], 58% (inactive); in [5] it was 29.8% (active); in test [6] (setting [16]), 55.6%; in test [6] (setting [17]) it was 29.8%. The viability in test [12] is 92.2% (inactive); in test [13] it was 87.1% (inactive). Further, the Her2 level in [2] was 77.5% (inactive). Also, the differential viability (reversal) in test [6] (H69AR cells + 2 uM doxorubicin) is -25.9% (inactive). In addition, the inhibition in test [7] was -2.05% (inactive); in test [8], -4.5% (inactive); in test [14], -0.06% (inactive). The growth inhibition in test [9] was 4.12% (inactive); in [10], 0.215% (inactive). For the same molecule, the viability increase in test [11] is -2.05% (inactive). The RAM network inhibition in test [15] is -1.49% (inactive).

As to `COc1ccc(C2CC(c3cccs3)n3nc(N)nc3N2)cc1` (stereo not given), the viability in test [1] is 113%; in test [3] it was 113% (inactive); in test [4], 89.3% (inactive); in test [5] it was 91.4% (inactive); in test [6] (setting [16]), 83.4%; in test [6] (setting [17]), 91.4%. The figures for the viability in test [12] and in [13] were 94.2% (inactive) and 82.2% (inactive), respectively. In addition, the Her2 level in test [2] is 102% (inactive). Besides, the differential viability (reversal) in [6] (H69AR cells + 2 uM doxorubicin) was 7.99% (inactive). Further, the inhibition is -2.4% (inactive) in [7], -6.39% (inactive) in [8] and 0.275% (inactive) in test [14]. Besides, the growth inhibition in [9] is 2.05% (inactive); in test [10], 17% (inactive). In addition, the viability increase in [11] is -1.71% (inactive). In test [15], the RAM network inhibition was 8.26% (inactive).

Turning to `CC1CCN(C(=O)CSCC(=O)Nc2nc(-c3cccs3)cs2)CC1`, the viability was 86% in test [1]; 86% (inactive) in [3]; 67% (inactive) in test [4]; 91.1% (inactive) in test [5]; 86.6% in [6] (setting [16]); 91.1% in test [6] (setting [17]). Moreover, the viability is 100% (inactive) in test [12] and 92.1% (inactive) in [13]. Moreover, in test [2], the Her2 level is 80.5% (inactive). Besides, the differential viability (reversal) in test [6] (H69AR cells + 2 uM doxorubicin) was 4.54% (inactive). Further, the results for the inhibition in test [7], in [8] and in test [14] were -1.33% (inactive), -1.15% (inactive) and 0.24% (inactive), respectively. In addition, the figures for the growth inhibition in [9] and in [10] were 1.36% (inactive) and -5.56% (inactive), respectively. Also, the viability increase in test [11] is -4.14% (inactive). Moreover, in [15], the RAM network inhibition was -0.16% (inactive).
